The nature of experiment [1]: A CellTox Green Cytotoxicity Assay to monitor cytotoxicity in HepG2 cells - 8 hour (AID 1224890). Further: nearly all actives have a fitted effect of over 45% in size. The method in brief:
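First, HepG2 cells (600/well) mixed with reagent were plated; second, after 5 h at 37 C they received compounds via pintool; third, fluorescence was measured at 0 h through 40 h at 8 h intervals.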

The nature of experiment [2]: qHTS assay to identify small molecule antagonists of the estrogen receptor alpha (ER-alpha) signaling pathway using the BG1 cell line in the presence of 0.1 nM 17-beta-estradiol - cell viability counter screen (AID 1259241). Further: nearly all actives have a fitted effect of over 40% in size. The method in brief: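 VM7Luc4E2, 4,000 cells/well, phenol red-free medium + 10% charcoal-stripped FBS; 24 hr plating; cpd + 0.1 nM E2 final, 22 hr 37C/5% CO2; CellTiter-Fluor 30 min, fluorescence.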

Experiment [3] is described as follows: qHTS assay to identify small molecule antagonists of the androgen receptor (AR) signaling pathway using the MDA cell line in the presence of 0.5 nM R1881 - cell viability counter screen (AID 1259242). Further: nearly all actives have a fitted effect of over 45% in size. The method in brief:
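qHTS format. MDA-kb2 (MMTV-luc, AR/GR responsive) + cpd + 0.5 nM R1881 final, 16 hr 37C/0% CO2 → CellTiter-Fluor 30 min → fluorescence intensity.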
A general note: qHTS replaces the single test concentration by a dilution series.

The nature of experiment [4]: qHTS assay to identify small molecule phospholipidosis (PLD) inducers (AID 1259344; active means well fitted curve in the direction sought with a large enough effect; an effect the other way counts as inactive or inconclusive). The method, boiled down:
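Phospholipid accumulation was scored by imaging: fixed, Hoechst-counterstained HepG2 cells stained with LipidTOX Red after 24 h compound exposure at 37 C. Read-outs were pit count and pit intensity per well or per cell, with amiodarone and DMSO controls.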

Experiment [5] in a line: qHTS assay to identify small molecule HDAC inhibitors (AID 1259364).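 Further: wild-type HCT-116 cells with endogenous class I/II HDAC activity; top concentration of the series differs between compounds; nearly all actives have a fitted effect of over 45% in size.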 The method in brief: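 Quantitative high-throughput format: overnight-seeded HCT-116 cells got compounds for 2 hr at 37C; HDAC-Glo I/II reagent added, 30 min RT, luminescence measured.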
The nature of experiment [6]: qHTS assay to identify small molecule HDAC inhibitors - cell viability counter screen (AID 1259365). Further: series mostly up to about 92 µM; nearly all actives have a fitted effect of over 50% in size. The method in brief:
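Luminescence from CellTiter-Glo, developed 30min at room temperature, reports viability of wild-type HCT-116 cells treated 2hr with compounds at 37 C and 5% CO2 after overnight plating.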

A short description of experiment [7]: qHTS assay to identify small molecule agonists of the sonic hedgehog signaling (Shh) pathway - cell viability counter screen (AID 1259366). Further: nearly all actives have a fitted effect of over 50% in size. The method, boiled down:
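Cytotoxicity counter screen run in the same wells as the Shh reporter assay. NIH/3T3 cells carrying a Gli1 response element–driven luciferase were treated with DMSO-dissolved compounds for 24hr, and live-cell protease activity was measured with CellTiter-Fluor.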

A short description of experiment [8]: qHTS assay to identify small molecule antagonists of the sonic hedgehog signaling (Shh) pathway - cell viability counter screen (AID 1259367). Further: nearly all actives have a fitted effect of over 55% in size. Further: potency means the concentration at half of the fitted maximal effect. The method in brief:
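Viability was read by CellTiter-Fluor fluorescence in the same wells, reagent added 23 hr into compound treatment and incubated 1 hr at 37C. The 3T3 Gli1-Luc reporter cells (2,000/well) received conditioned medium after compound and ran 24 hr.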

Experiment [9] can be described thus: qHTS assay to identify small molecule agonists of the sonic hedgehog signaling (Shh) pathway (AID 1259368; calls by dose curve;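 further: NIH/3T3-derived 3T3Gli1-Luc cells carrying a stable Gli1-driven firefly luciferase reporter; series mostly up to about 92 µM; nearly all actives have a fitted effect of over 15% in size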). The method in brief: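 Quantitative high-throughput format using a Gli1-driven firefly luciferase reporter line derived from NIH/3T3 cells. After a 24 hr compound treatment at 37 C and 5% CO2, luminescence reported Gli1 response element activity.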
Experiment [10] in a line: qHTS assay to identify small molecule antagonists of the sonic hedgehog signaling (Shh) pathway (AID 1259369; calls by dose curve; further: nearly all actives have a fitted effect of over 45% in size). The method, boiled down: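 Stable Gli1-Luc reporter NIH/3T3 clone; quantitative HTS in stimulated mode with conditioned medium. Luminescence measured after 24hr compound treatment at 37 C.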
The target of experiment [11] is Estrogen receptor beta (Homo sapiens) (UniProt Q92731). Put plainly: qHTS assay to identify small molecule agonists of the estrogen receptor beta (ER-beta) signaling pathway (AID 1259377; active means well fitted activation curve with a large enough effect in the signal ratio in the repeat runs, not every such curve was filed as active; the % refers to the signal ratio). The method in brief:
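HEK293T ER-beta-UAS-bla; 2% charcoal-stripped FBS; cells pre-incubated 6 hr, compound 16 hr, 37C/5% CO2; LiveBLAzer B/G FRET substrate 2 h RT; fluorescence intensity read.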

The target is the same in experiment [12]. Put plainly: qHTS assay to identify small molecule antagonists of the estrogen receptor beta (ER-beta) signaling pathway (AID 1259378; active means well fitted inhibition curve with a large enough effect in the signal ratio in the repeat runs, not every such curve was filed as active; the % refers to the signal ratio). The method in brief:
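Antagonist mode: compounds added to beta-lactamase reporter HEK293T ER-beta-UAS cells stimulated with E2 (1nM final), 16 hr at 37C. LiveBLAzer B/G FRET substrate, 2 hours room temperature, fluorescence read-out.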

A short description of experiment [13]: qHTS assay to identify small molecule agonists of the androgen receptor (AR) signaling pathway in the presence of an antagonist - cell viability counter screen (AID 1259379).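 Further: MDA-kb2 human breast cancer cells carrying an MMTV luciferase reporter; series mostly up to about 92 µM; nearly all actives have a fitted effect of over 25% in size.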 The method in brief:
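Nilutamide-containing (3.0uM final) MDA-kb2 cultures, 3,000 cells/well, were treated with compounds across 15 concentrations. After 16 hr at 37C with no CO2, cell viability was determined by CellTiter-Fluor fluorescence in the luciferase assay wells.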

Experiment [14] in a line: qHTS assay to identify small molecule agonists of the estrogen receptor beta (ER-beta) signaling pathway - cell viability counter screen (AID 1259380). Further: nearly all actives have a fitted effect of over 30% in size. The method, boiled down: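 Steps: plate ER-beta-UAS-bla HEK293T cells, rest 6 hr; add compounds in DMSO; incubate 16 hr at 37C, 5% CO2; add FRET substrate 2 hr; add CellTiter-Glo, wait 30 min at room temperature; read luminescence.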

Experiment [15] in a line: qHTS assay to identify small molecule antagonists of the estrogen receptor beta (ER-beta) signaling pathway - cell viability counter screen (AID 1259382).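 Further: HEK293T cells carrying ER-beta-UAS-bla reporter stimulated with estradiol; series mostly up to about 92 µM; nearly all actives have a fitted effect of over 55% in size.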 The method in brief:
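Viability is scored by CellTiter-Glo luminescence (30 min, room temperature) in ER-beta-UAS-bla HEK293T wells already read for reporter fluorescence. Compound exposure lasts 16 hr at 37C alongside 1nM 17-beta-estradiol in charcoal-stripped serum medium.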

Experiment [16] can be described thus: qHTS assay to identify small molecule agonists or antagonists of the thyroid stimulating hormone receptor (TSHR) signaling pathway - wild type cell line counter screen (AID 1259384; calls by dose curve). The method, boiled down: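 Counter screen in untransfected Hek293: compounds (15-point titration, triplicate) plus phosphodiesterase inhibitor Ro20-1724 added after 18 h plating; 30 min RT. Intracellular cAMP via competitive d2/cryptate immunoassay, 1 h incubation.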

Experiment [17] addresses Estrogen receptor (Homo sapiens) (UniProt P03372). Put plainly: qHTS assay to identify small molecule agonists of the estrogen receptor alpha (ER-alpha) signaling pathway in the presence of an antagonist (AID 1259383; calls by dose curve; further: top concentration of the series differs between compounds; nearly all actives have a fitted effect of over 15% in size). The method in brief:
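Readout was ERE-driven luciferase luminescence in VM7Luc4E2 cells, which express full-length ER-alpha endogenously. Compounds were tested at 15 concentrations for 22hr alongside 10.0nM ICI-182,780 (final concentration).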

Values without a mark were called inactive. Inconclusive results are not listed. Calls of active or inactive are those of the source. Unless noted, the call rests on the fitted dose curve; in most records, active means well fitted curve in the direction sought with a large enough effect in the repeat runs; inconclusive means weak or mixed curves; inactive means no such curve, though single readings can be large; an effect the other way counts as inactive or inconclusive.
On the % scale 0 is the no-effect control and ±100 the full control effect.

Chain of Estrogen receptor beta (Homo sapiens) (Q92731 whole entry, looked up): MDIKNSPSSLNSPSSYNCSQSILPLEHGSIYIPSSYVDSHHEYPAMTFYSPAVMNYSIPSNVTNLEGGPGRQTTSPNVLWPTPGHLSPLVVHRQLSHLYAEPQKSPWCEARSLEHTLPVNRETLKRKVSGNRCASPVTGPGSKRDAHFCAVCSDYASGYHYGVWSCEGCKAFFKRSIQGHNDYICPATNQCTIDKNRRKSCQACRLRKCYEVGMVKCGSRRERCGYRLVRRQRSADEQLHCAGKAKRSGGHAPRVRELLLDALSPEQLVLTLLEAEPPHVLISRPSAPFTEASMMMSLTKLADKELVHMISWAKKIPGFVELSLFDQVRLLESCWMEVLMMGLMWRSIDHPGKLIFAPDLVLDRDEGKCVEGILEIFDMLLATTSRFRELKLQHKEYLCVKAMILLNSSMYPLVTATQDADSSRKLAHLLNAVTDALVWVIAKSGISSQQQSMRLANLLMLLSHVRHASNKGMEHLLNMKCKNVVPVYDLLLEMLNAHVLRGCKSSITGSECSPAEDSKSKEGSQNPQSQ
Chain of Estrogen receptor (Homo sapiens) (P03372 whole entry, looked up): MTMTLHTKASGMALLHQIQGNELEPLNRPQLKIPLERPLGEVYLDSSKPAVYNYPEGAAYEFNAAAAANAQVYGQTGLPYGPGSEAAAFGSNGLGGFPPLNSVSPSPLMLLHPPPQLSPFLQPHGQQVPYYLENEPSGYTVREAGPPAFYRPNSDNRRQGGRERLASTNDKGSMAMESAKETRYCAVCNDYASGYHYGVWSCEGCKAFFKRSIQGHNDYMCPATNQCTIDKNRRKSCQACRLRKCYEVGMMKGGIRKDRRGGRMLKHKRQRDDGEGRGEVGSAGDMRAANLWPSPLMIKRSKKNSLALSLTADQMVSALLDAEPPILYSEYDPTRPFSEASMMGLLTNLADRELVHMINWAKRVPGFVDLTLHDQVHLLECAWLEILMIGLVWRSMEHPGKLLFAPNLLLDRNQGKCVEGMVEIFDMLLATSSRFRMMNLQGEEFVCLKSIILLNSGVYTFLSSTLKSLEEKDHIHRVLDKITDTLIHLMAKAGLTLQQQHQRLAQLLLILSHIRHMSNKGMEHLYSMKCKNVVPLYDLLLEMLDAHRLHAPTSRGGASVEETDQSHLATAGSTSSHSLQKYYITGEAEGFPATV

`NCCC(O)(P(=O)(O)O)P(=O)(O)O`: the Potency result in experiment [1], in experiment [2], in [5], in [7], in experiment [8] and in experiment [9] was “inactive” throughout. For the same compound, the Potency result in experiment [10], in [12], in [13] and in [14] was “inactive” in each case. Moreover, the result in [3], in experiment [4], in [6], in experiment [11], in experiment [15] and in experiment [16] was inactive.
On to `CCCNC(C)(C)COC(=O)c1ccccc1`, for which the Potency entry in [1], in [2], in experiment [5], in [7], in [8] and in [9] was “inactive” in each case. Moreover, the Potency result in [10], in experiment [13], in experiment [14] and in [17] was “inactive” in each case. Besides, the outcome in [3], in experiment [4], in [6], in experiment [15] and in experiment [16] was inactive.
With `O=C(O)c1ccccc1Nc1cc(Cl)ccc1C(=O)O`, in [1], the cytotoxicity increase was 7.19% [at 15.8 µM]. The activity change, negative = cytotoxicity in [2] was -25.8% [at 19 µM]; in [6] it was -5.17% [at 19 µM]; in experiment [13], -0.898% [at 19 µM]; in experiment [14], -3.75% [at 19 µM]; in experiment [15], -13.6% [at 19 µM]. Also, the viability change, negative = cytotoxic in experiment [3] is -0.133% [at 19 µM]. In [4], the PLD induction was -4.32% [at 7.66 µM]. Moreover, in experiment [5], the activity change, negative = inhibition was -1.95% [at 19 µM]. In addition, the activity change in experiment [9] is -0.0136% [at 18.9 µM, active compounds read high]. The activation in experiment [11] was 0.616% [at 19 µM]; in experiment [17], -1.25% [at 19 µM]. Moreover, the cAMP activity change in [16] was 0.0654% [at 18.9 µM].
For `ClC(Cl)Cl`, the Potency result in [1], in experiment [2], in experiment [5], in experiment [9], in [12] and in experiment [13] was “inactive” throughout. In addition, the Potency result in [14] is “inactive”. The outcome in experiment [3], in experiment [4], in experiment [6], in [15] and in experiment [16] was inactive. Also, the Potency in experiment [8] is 42.9 µM (active).
`COc1ccccc1OCC(O)COC(N)=O` (stereo unspecified): the Potency result in experiment [1], in [2], in experiment [5], in experiment [7], in experiment [9] and in experiment [10] was “inactive” in each case. The Potency result in experiment [13], in experiment [14] and in experiment [17] was “inactive” throughout. The outcome in [3], in [4], in [6], in experiment [15] and in [16] was inactive.
With `COc1cc(Cl)ccc1Cl`, the Potency entry in experiment [1], in experiment [2], in [5], in experiment [7], in experiment [8] and in experiment [9] was “inactive” throughout. For the same compound, the Potency result in [10], in experiment [12], in experiment [13] and in [14] was “inactive” in each case. Moreover, the outcome in [3], in experiment [6], in experiment [11], in experiment [15] and in experiment [16] was inactive.
